Screens as filed in PubChem.
Shown are actives, neighbours in structure and some others; about 2.7% of the full set was active somewhere.
A549 tox: counter-screen for Nrf2 inhibitors: cytotoxicity in A549 cells | 390,000 compounds, 0.16% hits | Potency, µM (doses to about 46 µM), for the others: at the highest dose activity change, negative = cytotoxicity, most hits filed as inhibitors | AID 504648 | A549 ARE-Fluc cells, CellTiter-Fluor viability, 18-24 h; also: potency is read from the fitted curve at half-maximal effect; % is scaled to controls: 0 for no effect and ±100 for the full control effect
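A549 ARE-Fluc cells in 5% FBS OPTI-MEM, 5000 cells/well, rested 2 h then exposed to compounds in concentration-response for 18-24 h at 37 °C. Viability by CellTiter-Fluor fluorescence (Ex 405/Em 525) after 30 min; luciferase luminescence (BugLite, 15 min, RT) read afterwards.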
Nrf2 block: inhibitors of Nrf2 signaling | A549 ARE-Fluc reporter, luciferase luminescence, 18-24 h | Potency, µM (series often up to 46 µM), for inactives: at the highest dose activity change, negative = inhibition, usual class: inhibitors | 360,000 compounds, 2.1% hits | AID 504444; also: potency is read from the fitted curve at half-maximal effect; % is scaled to controls: 0 for no effect and ±100 for the full control effect; nearly all actives have a fitted effect of over 60% in size
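A549 ARE_Fluc cells, 5000/well, 5% FBS OPTI-MEM; compounds in dose-response, 18-24 h at 37 °C/5% CO2; CellTiter-Fluor viability read (Ex 405/Em 525), then BugLite luciferase luminescence = Nrf2 activity.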
mIDH1 inhibitor: inhibitors of human mutant IDH1 R132H. Potency, µM (series often up to 76.6 µM), for inactives: top-dose activity change, negative = inhibition, most hits filed as inhibitors. 390,000 compounds, 0.093% hits. IDH1-R132H enzyme, NADPH consumption, diaphorase/resazurin fluorescence. O75874. AID 602179; also: potency is read from the fitted curve at half-maximal effect; % is scaled to controls: 0 for no effect and ±100 for the full control effect; nearly all actives have a fitted effect of over 65% in size
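IDH1-R132H (0.5 ug/mL dispensed) in pH 7.5 Tris buffer was preincubated 30 min with compound, then given a substrate mix of 0.016 mM NADPH and 2 mM alpha-KG for 80 min at room temperature; remaining NADPH was read by diaphorase/resazurin fluorescence.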
Nrf2 ARE act: activates Nrf2 signaling; AREc32 ARE-luciferase reporter (MCF7-derived line), luminescence, 24 h; Potency, µM (highest dose often 46.1 µM), for the others: top-dose activation, hits mostly activators; 410,000 compounds, 0.31% hits; AID 624171; also: potency is read from the fitted curve at half-maximal effect; % of control where 0% means no effect; nearly all actives have a fitted effect of over 65% in size
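Each well held 1000 AREc32 cells, which were incubated with compound for 24 hr at 37 deg C after overnight attachment, and ARE reporter activity was quantified by firefly luciferase luminescence.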
ALOX12 inh: ALOX12 (human) lipoxygenase inhibition. purified 12hLO, xylenol orange hydroperoxide absorbance. 580,000 compounds, 1.1% hits. Potency, µM (doses to about 108 µM), for inactives: at the top dose activity change, negative = inhibition, hits mostly inhibitors. P18054. AID 1671190; also: potency is read from the fitted curve at half-maximal effect; % is scaled to controls: 0 for no effect and ±100 for the full control effect
Target sequence (P18054 whole entry, looked up): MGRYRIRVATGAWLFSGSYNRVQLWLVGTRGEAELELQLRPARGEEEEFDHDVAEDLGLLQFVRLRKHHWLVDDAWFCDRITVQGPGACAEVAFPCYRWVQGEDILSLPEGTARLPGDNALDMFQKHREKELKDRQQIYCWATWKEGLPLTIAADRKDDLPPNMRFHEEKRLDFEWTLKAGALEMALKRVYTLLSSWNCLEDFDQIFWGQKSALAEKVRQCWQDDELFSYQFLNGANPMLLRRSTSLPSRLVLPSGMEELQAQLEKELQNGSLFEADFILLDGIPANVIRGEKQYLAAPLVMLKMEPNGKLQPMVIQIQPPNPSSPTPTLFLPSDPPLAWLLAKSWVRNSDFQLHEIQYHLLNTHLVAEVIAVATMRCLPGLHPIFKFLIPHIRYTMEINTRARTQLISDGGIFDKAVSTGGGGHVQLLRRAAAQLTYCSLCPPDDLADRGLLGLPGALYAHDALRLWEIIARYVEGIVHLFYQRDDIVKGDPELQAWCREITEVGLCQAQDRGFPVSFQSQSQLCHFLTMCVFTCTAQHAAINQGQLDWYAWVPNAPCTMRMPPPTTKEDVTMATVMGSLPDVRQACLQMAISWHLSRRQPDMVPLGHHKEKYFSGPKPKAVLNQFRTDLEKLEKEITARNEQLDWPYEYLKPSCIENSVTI
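Purified human 12hLO at 150 nM in 25 mM Hepes, 0.01% Triton X-100, pH 7.0, preincubated 15 min at room temperature with compound. Reaction started with 40 uM arachidonic acid, 30 min at room temperature. Hydroperoxide measured by Fe-xylenol orange, 573/405 nm absorbance ratio.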
LDHA inh: LDHA (human) enzyme inhibition. P00338. purified LDHA, NADH/diaphorase-resazurin fluorescence; hits give low values. activity change, % (values are at about 110 or 230 µM). 480,000 compounds, 0.15% hits. AID 1347041; in the data active = activity change below about -30%; inconclusive = mostly about -25% to -30%;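 also: plate controls were DMSO wells for no effect and wells without enzyme for full effect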
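LDH5 2 nM; NADH 0.06 mM, pyruvate 0.2 mM; 200 mM Tris pH 7.4, EDTA, Tween-20; 5 min RT. Detection: diaphorase 0.133 mg/mL + resazurin 37 µM, fluorescence ex540/em590 at 0 and 20 min; normalized to enzyme-free and DMSO wells.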
IDH1 autofl: counter-screen for mutant IDH1 inhibitors: fluorescence interference. shares compounds with mIDH1 inhibitor. Resorufin detection reagent fluorescence interference, cell-free. inhibition of signal, % at 51.2 µM. 750 tested, under 10 active;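 also: 0% = wells with normal resorufin and full inhibition = wells lacking resorufin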
WT IDH1 inh: inhibits human wild-type IDH1, mutant selectivity check; shares compounds with mIDH1 inhibitor; WT IDH1 enzyme, NADPH diaphorase/resazurin fluorescence; Potency, µM (doses to about 115 µM), for inactives: at the highest dose activity change, negative = inhibition, most hits filed as inhibitors; 750 compounds, 9% hits;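 also: potency is read from the fitted curve at half-maximal effect; 0% = full WT IDH1 enzyme control and full inhibition = no enzyme wells; nearly all actives have a fitted effect of over 55% in size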
mIDH1 confirm: mutant IDH1 (human) inhibition, confirmed | IDH1 R132H enzyme, NADPH diaphorase/resazurin fluorescence | 750 compounds, 83% hits | shares compounds with mIDH1 inhibitor | Potency, µM (highest dose often 76.6 µM), for the others: at the top dose activity change, negative = inhibition, most hits filed as inhibitors | AID 624002; also: potency is read from the fitted curve at half-maximal effect; nearly all actives have a fitted effect of over 50% in size
* hit, by the source's call; u = inconclusive; x = not tested or not shown; [ ] = remark or other dose. Unless noted, calls follow the shape of the dose curve; as a rule, active = well fitted curve in the direction sought with a large enough effect; inconclusive = small, poorly fitted or top-dose-only effect, or another doubt; inactive = no such curve, though single readings can be large; an effect the other way counts as inactive or inconclusive.

SMILES | A549 tox | Nrf2 block | mIDH1 inhibitor | Nrf2 ARE act | ALOX12 inh | LDHA inh | IDH1 autofl | WT IDH1 inh | mIDH1 confirm
CCOC(=O)c1ccc(N2C(=O)c3n[nH]c(-c4cccs4)c3C2c2cccc(O)c2)cc1 (centres undefined) | -23% | u | u | -4% | -8% | -2 | 4 | 0% | 16µM*
Cc1cccc(N2CCN(S(=O)(=O)c3ccc4c(c3)C(C(C)C)C(=O)N4)CC2)c1C (centres undefined) | -2% | 13µM* | 40µM* | 0% | -22% | 4 | 3 | 6% | 22µM*
CCCC(=O)Nc1nc(C)c(-c2csc(Nc3ccccc3OC)n2)s1 | -3% | 11% | 3% | 0% | -26% | 3 | x | x | x
C=C(C)COc1ccc2c(C)c(CCC(=O)NCc3ccc(S(N)(=O)=O)cc3)c(=O)oc2c1C | x | x | x | x | -46% | 1 | x | x | x
COc1ccc(/C=C/C(=O)Nc2cccc(S(=O)(=O)N3CCOCC3)c2)cc1OC | 3% | u | 3% | 5% | u | 7 | x | x | x
COc1cc2c3c(c1)C1(C(=O)N3C(C)(C)C=C2C)C(C#N)=C(N)Oc2cc(O)ccc21 (centres undefined) | -19% | -9% | 29µM* | 0% | 0% | 3 | -3 | 6% | 16µM*
CCCCCC1CCC(c2ccc(-c3ccccc3)cc2)=CC1=O (centres undefined) | x | x | x | x | -6% | 3 | x | x | x
Cc1cc(NS(=O)(=O)c2ccc(NS(=O)(=O)c3ccc(CC(C)C)cc3)cc2)nc(C)n1 | 2% | u | 18µM* | 0% | -8% | 6 | 0 | 2% | 16µM*
Cc1nn(CCc2nn[nH]n2)c2nc(-c3ccc(C4CCCCC4)cc3)cc(C(F)(F)F)c12 | u | u | 52µM* | -1% | u | -6 | -14 | 50µM* | 40µM*
CC(=O)N1c2ccc(Cl)cc2C2OCCC2C1c1ccco1 (centres undefined) | -1% | 0% | 4% | -1% | 80% | -6 | x | x | x
C=C(C)Cn1c(NCCO)nc2c1c(=O)[nH]c(=O)n2C | x | x | x | x | -25% | -2 | x | x | x
CCCCN(CC)C(=O)c1ccc(-c2ccccc2)cc1 | u | -1% | 4% | -1% | -1% | -5 | x | x | x
COC(=O)c1c(NC(=O)COC(=O)c2ccc(O)cc2)sc2c1CCCCC2 | 0% | u | u | 3% | -27% | -3 | 6 | 5% | -27%
CCOC(=O)c1ccc(N2C(=O)c3n[nH]c(C)c3C2c2ccc(CC)cc2)cc1 (centres undefined) | 3% | 0% | u | 0% | -15% | -3 | 0 | 1% | u
O=C(NCC(c1ccco1)N1CCc2ccccc2C1)c1cccc(Br)c1 (centres undefined) | 0% | -16% | 3% | 3% | u | -7 | x | x | x
COc1ccccc1NC(=S)NC1CCCC1 | 0% | -12% | 10% | 0% | u | -5 | x | x | x
Cc1ccc(C2=NN=C(NC(=O)CSc3nncn3C)SC2)cc1 | -1% | 4% | 32µM* | 15% | u | -5 | -4 | 323% | 45µM*
O=C(NCc1ccc2c(c1)OCO2)C1Cn2cccc2C(=O)N1Cc1cccnc1 (centres undefined) | x | x | x | x | 32% | x | x | x | x
CN(c1ccccc1)c1ccc(/C=C/[N+](=O)[O-])cc1 | u | -4% | 29µM* | 0% | -22% | -1 | 2 | 71µM* | 22µM*
Cc1cc(NC(=O)CCC(=O)N(c2ccc(F)cc2)C(C(=O)NC2CCCC2)c2ccccc2)no1 (centres undefined) | 0% | 6% | u | 0% | -18% | -3 | 2 | 5% | 40µM*
Cc1ccc(OCC(=O)N2CCc3ccccc3C2)cc1 | 1% | 4% | -1% | 1% | u | -2 | x | x | x
COCCNC(=O)C(c1ccccc1)N(Cc1cccs1)C(=O)Cn1nnc2ccccc21 (centres undefined) | 6% | 18% | 11% | 0% | 0% | -2 | x | x | x
Cc1ccc(N2C(S)=C(C#N)C(=O)NC2c2cccs2)cc1 (centres undefined) | -3% | -9% | 52µM* | 10% | u | -2 | 4 | 20% | u
Cc1cc(C)cc(OCC(O)Cn2nc(-c3ccco3)oc2=O)c1 (centres undefined) | x | x | x | x | -4% | 0 | x | x | x
CCCCCNC(=O)NCCc1c[nH]c2ccccc12 | x | x | x | x | u | 0 | x | x | x
SMILES | A549 tox | Nrf2 block | mIDH1 inhibitor | Nrf2 ARE act | ALOX12 inh | LDHA inh | IDH1 autofl | WT IDH1 inh | mIDH1 confirm
COCc1ccc(-c2c(-c3ccsc3)oc(=O)c3cc(OC)c(OC)cc23)cc1 | -11% | u | 16µM* | 2% | -3% | -5 | 6 | 1% | 10µM*
COc1ccc(-n2c(-c3ccc(Cl)cc3Cl)n[nH]c2=S)c(OC)c1 | -3% | 21% | 46µM* | -1% | u | -4 | -8 | 2% | -8%
CCC(=O)N(CCC(Cc1ccccc1)c1ccc2c(c1)OCO2)Cc1ccccc1F (centres undefined) | 1% | u | u | 8% | -2% | 5 | -5 | 8% | 14µM*
O=C(CCCC(=O)N(c1ccc2c(c1)OCCO2)C(C(=O)NC1CCCCC1)c1ccc(F)cc1)Nc1ccccn1 (centres undefined) | -4% | -12% | 9.3µM* | 0% | -14% | -5 | -8 | 2% | 13µM*
CCOC(=O)c1c(CSC(=N)N)n(C)c2cc(Br)c(OC(C)=O)cc12 | -8% | -11% | u | u | -9% | 1 | -9 | 2% | 14µM*
CCN1CCC(CC(=O)N2CCCC3(C=Cc4ccccc4O3)CC2)CC1 (centres undefined) | x | x | x | x | -7% | x | x | x | x
O=C(O)c1ccc(/C=C/C(=O)c2ccc(N3CCOCC3)cc2)cc1 | x | x | x | x | u | -2 | x | x | x
Cc1ccc(NC(=O)CSC2=C(C#N)C(c3ccco3)C3=C(CC(C)(C)CC3=O)N2)cc1 (centres undefined) | -16% | u | 52µM* | 0% | u | 2 | 3 | -6% | 28µM*
CCOC(=O)c1oc2cc(OC(C)=O)ccc2c(=O)c1-c1ccc(OC)c(OC)c1 | -7% | u | 29µM* | 0% | -20% | -2 | -3 | 5% | 25µM*
C[C@@H]1C[C@H]2[C@@H]3CCC4=CC(=O)C=C[C@]4(C)[C@@]3(Cl)[C@@H](O)C[C@]2(C)[C@@]1(OC(=O)c1ccco1)C(=O)CCl | -22% | u | 35µM* | -1% | u | -20 | 0 | 12% | 8.9µM*
